Assay [1] addresses Cytochrome P450 2C19 (Homo sapiens) (UniProt P33261). In words: Cytochrome P450 Family 2 Subfamily C Member 19 (CYP2C19) small molecule antagonists: luciferase reporter qHTS assay (AID 1671197). Also: nearly all actives have a fitted effect of over 65% in size. In outline:
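Relative luminescence units recorded 20 min after the detection reagent stopped a 1 h, 37C CYP2C19 reaction on proluciferin substrate, which was started by NADPH regeneration following 10 min room-temperature compound preincubation; ketoconazole positive control.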
(Reporter assays use an easily measured gene product as a stand-in for the process of interest.)

Assay [2] concerns the target Cytochrome P450 2C9 (Homo sapiens) (UniProt P11712). As to the kind of experiment: Cytochrome P450 Family 2 Subfamily C Member 9 (CYP2C9) small molecule antagonists: luciferase reporter qHTS assay (AID 1671198). Also: nearly all actives have a fitted effect of over 50% in size. In outline: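 P450-Glo proluciferin substrate with CYP2C9 enzyme; 10 min RT preincubation, then NADPH regeneration 1 h at 37C; luciferin detection reagent 20 min RT, luminescence in relative luminescence units.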

Assay [3] addresses Cytochrome P450 1A2 (Homo sapiens) (UniProt P05177). As to the kind of experiment: Cytochrome P450 Family 1 Subfamily A Member 2 (CYP1A2) small molecule antagonists: luciferase reporter qHTS assay (AID 1671199). Also: nearly all actives have a fitted effect of over 50% in size. In short, it runs like this:
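Enzymatic CYP1A2 assay, human, luminescent: 10 min compound–enzyme–substrate preincubation, 1 h NADPH-dependent turnover, 20 min detection step, room temperature throughout. Reduced light indicates lower CYP1A2 activity.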

In assay [4] the target is Voltage-gated inwardly rectifying potassium channel KCNH2 (Homo sapiens) (UniProt Q12809). In words: Human Ether-a-go-go-Related Gene (hERG) channel small molecule antagonists: fluorescence cell-based qHTS assay (AID 1671200). Also: nearly all actives have a fitted effect of over 50% in size. In outline:
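In this thallium-flux screen, overnight-cultured U2OS cells bearing the channel are dye-loaded in darkness for an hour, rested 10 min at room temperature, and then monitored kinetically at 480/540 nm for two minutes post-stimulus.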
(In general: Block of hERG is tested as a sign of cardiac risk.)

The target in assay [5] is Cytochrome P450 3A4 (Homo sapiens) (UniProt P08684). In words: Cytochrome P450 Family 3 Subfamily A Member 4 (CYP3A4) small molecule antagonists: luciferase reporter qHTS assay (AID 1671201). Also: nearly all actives have a fitted effect of over 50% in size. In outline:
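CYP3A4 activity was followed with a P450-Glo proluciferin substrate. Test compounds in DMSO were preincubated 10 min; NADPH regeneration then ran 1 h, and light output was read 20 min after detection reagent.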

Potency data for 34 compounds are collected here from PubChem BioAssay (Tox21).

Inconclusive results are not listed. A number with no mark means an inactive call. Active and inactive are the calls of the source. Calls follow the shape of the dose curve; as a rule, active = well fitted curve in the direction sought with a large enough effect in the repeat runs; inconclusive = weak or mixed curves; inactive = no such curve, though single readings can be large; an effect the other way counts as inactive or inconclusive.
Potency is read from the fitted curve at half-maximal effect.

Sequence of Cytochrome P450 1A2 (Homo sapiens) (P05177 whole entry, looked up): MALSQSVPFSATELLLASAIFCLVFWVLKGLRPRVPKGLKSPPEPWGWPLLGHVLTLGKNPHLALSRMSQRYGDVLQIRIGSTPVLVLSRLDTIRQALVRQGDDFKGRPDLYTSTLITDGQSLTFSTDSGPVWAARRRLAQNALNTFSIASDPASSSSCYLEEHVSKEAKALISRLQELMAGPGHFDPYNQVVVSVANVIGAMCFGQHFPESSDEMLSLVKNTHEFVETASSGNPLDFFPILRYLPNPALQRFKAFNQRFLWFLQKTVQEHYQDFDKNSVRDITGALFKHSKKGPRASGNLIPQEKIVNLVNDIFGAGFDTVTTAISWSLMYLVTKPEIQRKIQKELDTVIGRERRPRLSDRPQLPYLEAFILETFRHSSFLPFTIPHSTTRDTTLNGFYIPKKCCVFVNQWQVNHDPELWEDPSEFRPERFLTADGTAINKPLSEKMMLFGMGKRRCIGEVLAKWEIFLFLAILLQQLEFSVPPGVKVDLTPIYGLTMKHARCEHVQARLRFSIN
Sequence of Cytochrome P450 2C19 (Homo sapiens) (P33261 whole entry, looked up): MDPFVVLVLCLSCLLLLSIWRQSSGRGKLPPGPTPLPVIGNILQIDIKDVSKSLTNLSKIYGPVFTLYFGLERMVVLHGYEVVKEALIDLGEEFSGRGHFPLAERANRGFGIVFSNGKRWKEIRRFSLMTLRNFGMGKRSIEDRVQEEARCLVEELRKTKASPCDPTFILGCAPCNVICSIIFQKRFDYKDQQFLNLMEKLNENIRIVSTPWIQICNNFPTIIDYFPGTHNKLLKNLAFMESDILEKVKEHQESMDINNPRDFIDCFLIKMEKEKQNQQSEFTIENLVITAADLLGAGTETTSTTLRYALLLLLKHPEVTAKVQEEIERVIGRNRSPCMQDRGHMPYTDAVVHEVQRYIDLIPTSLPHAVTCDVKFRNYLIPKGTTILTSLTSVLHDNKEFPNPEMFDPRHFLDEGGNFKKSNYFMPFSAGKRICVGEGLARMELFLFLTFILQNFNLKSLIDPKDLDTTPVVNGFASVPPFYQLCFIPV
Sequence of Cytochrome P450 2C9 (Homo sapiens) (P11712 whole entry, looked up): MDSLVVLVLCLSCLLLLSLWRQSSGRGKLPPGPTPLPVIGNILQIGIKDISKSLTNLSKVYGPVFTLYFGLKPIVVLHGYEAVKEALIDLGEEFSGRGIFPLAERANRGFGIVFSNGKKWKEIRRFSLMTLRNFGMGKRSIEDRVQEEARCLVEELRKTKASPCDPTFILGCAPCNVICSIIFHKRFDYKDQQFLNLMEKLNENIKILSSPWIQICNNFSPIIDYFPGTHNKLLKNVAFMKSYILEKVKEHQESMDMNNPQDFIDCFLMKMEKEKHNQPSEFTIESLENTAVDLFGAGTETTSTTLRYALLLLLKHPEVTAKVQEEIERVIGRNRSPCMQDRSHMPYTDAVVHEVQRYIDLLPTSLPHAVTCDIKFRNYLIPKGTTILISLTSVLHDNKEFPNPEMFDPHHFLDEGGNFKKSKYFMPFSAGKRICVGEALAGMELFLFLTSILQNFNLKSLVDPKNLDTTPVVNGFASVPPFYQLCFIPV
Sequence of Voltage-gated inwardly rectifying potassium channel KCNH2 (Homo sapiens) (Q12809 whole entry, looked up): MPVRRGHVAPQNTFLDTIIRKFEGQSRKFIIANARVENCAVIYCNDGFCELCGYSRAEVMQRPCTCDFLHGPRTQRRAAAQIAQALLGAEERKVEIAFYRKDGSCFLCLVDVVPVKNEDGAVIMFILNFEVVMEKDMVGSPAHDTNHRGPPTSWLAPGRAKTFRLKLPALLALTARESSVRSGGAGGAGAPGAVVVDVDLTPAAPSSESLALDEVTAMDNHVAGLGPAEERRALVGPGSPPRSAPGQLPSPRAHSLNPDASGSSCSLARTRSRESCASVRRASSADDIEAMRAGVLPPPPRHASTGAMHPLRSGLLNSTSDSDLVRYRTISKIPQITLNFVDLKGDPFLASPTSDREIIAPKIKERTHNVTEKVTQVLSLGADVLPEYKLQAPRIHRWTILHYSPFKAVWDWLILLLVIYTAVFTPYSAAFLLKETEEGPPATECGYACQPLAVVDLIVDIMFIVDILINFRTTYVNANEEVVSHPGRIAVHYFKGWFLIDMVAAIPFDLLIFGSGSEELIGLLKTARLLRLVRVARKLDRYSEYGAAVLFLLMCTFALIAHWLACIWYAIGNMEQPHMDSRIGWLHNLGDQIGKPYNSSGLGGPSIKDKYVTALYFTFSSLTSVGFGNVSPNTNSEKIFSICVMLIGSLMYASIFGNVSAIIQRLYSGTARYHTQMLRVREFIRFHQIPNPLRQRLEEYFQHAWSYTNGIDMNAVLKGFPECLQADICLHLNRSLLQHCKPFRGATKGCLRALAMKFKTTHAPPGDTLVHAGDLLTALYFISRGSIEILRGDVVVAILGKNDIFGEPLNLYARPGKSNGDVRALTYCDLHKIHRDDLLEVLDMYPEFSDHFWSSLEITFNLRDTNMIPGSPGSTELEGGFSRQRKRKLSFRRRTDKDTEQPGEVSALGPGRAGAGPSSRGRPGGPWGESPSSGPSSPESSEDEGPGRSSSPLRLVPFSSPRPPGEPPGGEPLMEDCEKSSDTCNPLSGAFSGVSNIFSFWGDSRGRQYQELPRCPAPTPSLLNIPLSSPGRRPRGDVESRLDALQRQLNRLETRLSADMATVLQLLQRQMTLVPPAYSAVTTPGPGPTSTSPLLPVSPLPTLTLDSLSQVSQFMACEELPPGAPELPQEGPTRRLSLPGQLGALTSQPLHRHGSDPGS
Sequence of Cytochrome P450 3A4 (Homo sapiens) (P08684 whole entry, looked up): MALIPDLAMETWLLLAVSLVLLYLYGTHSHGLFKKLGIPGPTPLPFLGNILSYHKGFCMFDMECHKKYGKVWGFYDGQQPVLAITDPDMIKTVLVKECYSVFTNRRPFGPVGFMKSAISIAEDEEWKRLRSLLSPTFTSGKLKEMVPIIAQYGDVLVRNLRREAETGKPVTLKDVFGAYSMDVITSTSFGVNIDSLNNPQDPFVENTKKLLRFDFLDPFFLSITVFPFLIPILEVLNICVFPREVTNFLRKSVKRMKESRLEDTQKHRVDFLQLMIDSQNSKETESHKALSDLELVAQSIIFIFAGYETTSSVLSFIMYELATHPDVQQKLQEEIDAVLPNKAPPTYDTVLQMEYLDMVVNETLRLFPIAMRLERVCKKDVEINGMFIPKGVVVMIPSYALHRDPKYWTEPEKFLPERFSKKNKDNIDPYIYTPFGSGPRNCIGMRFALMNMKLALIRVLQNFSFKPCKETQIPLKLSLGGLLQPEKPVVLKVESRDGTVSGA

For the compound `CC1CCC(=O)C1=O` (centres undefined), the Potency result in assay [1], in assay [2], in assay [3] and in assay [4] was “inactive” throughout.

As for `Nc1ncn([C@H]2C[C@H](O)[C@@H](CO)O2)c(=O)n1`, the Potency entry in assay [1], in assay [2], in assay [3] and in assay [4] was “inactive” in each case.

For `CCCCC1=NC2(CCCC2)C(=O)N1Cc1ccc(-c2ccccc2-c2nn[nH]n2)cc1`, the Potency result in assay [1], in assay [3] and in assay [4] was “inactive” throughout. The Potency in assay [2] was 17.4 µM (active).

Consider `CCOc1ccc(N)c([N+](=O)[O-])c1`, for which the Potency in assay [1] is 35.6 µM (active); in assay [2], 63.3 µM (active); in assay [3] it was 1.78 µM (active). Besides, in assay [4], the Potency entry is “inactive”.

As for `CC(C)(COC(=O)c1ccccc1)COC(=O)c1ccccc1`, the Potency was 20 µM (active) in assay [1], 6.33 µM (active) in assay [2] and 39.9 µM (active) in assay [3].

As for `CCCCC/C=C\C/C=C\CCCCCCCC(=O)NC(C)c1ccccc1` (centres undefined), the Potency in assay [1] is 4.9 µM (active); in assay [2], 2.45 µM (active). The Potency entry in assay [3] was “inactive”.

Turning to `OC(C#CCN1CCCC1)(c1ccccc1)c1ccccc1`, the Potency in assay [1] is 2.45 µM (active); in assay [2], 15.5 µM (active). For the same compound, in assay [3], the Potency entry is “inactive”.

As to `O=C(Cl)c1cc(C(=O)Cl)cc(C(=O)Cl)c1`, the Potency result in assay [1] was “inactive”. Further, the Potency in assay [2] was 28.3 µM (active); in assay [3], 39.9 µM (active).

For `CCC(C)(C)CC`, the Potency entry in assay [1], in assay [2], in assay [3] and in assay [4] was “inactive” each time.

Turning to `CCCCCCCN`, the Potency result in assay [1] and in assay [2] was “inactive” in each case.

For the compound `OCCN1CCN(CCCN2c3ccccc3C=Cc3ccccc32)CC1`, the Potency result in assay [1], in assay [2] and in assay [3] was “inactive” in each case.

With `C#CCN(C)CCCOc1ccc(Cl)cc1Cl`, the Potency was 3.89 µM (active) in assay [1], 17.4 µM (active) in assay [2], 1.82 µM (active) in assay [3] and 8.49 µM (active) in assay [4].

With `S=C([S-])NCCNC(=S)[S-].[Mn+2]`, the Potency was 17.8 µM (active) in assay [1], 11.2 µM (active) in assay [2] and 25.2 µM (active) in assay [3]. In addition, the Potency result in assay [4] was “inactive”.

On to `CC(C)=CCC/C(C)=C/CC/C(C)=C/CO`, for which the values for the Potency in assay [1], in assay [2] and in assay [3] were 4.48 µM (active), 17.8 µM (active) and 28.3 µM (active), respectively.

As for `C1CCCNCCC1`, the Potency entry in assay [1], in assay [2], in assay [3] and in assay [4] was “inactive” in each case.

As for `O=C(OCCc1ccccc1)c1ccccc1`, the Potency in assay [1] is 12.6 µM (active); in assay [2] it was 31.7 µM (active); in assay [3], 20 µM (active). In addition, the Potency result in assay [4] was “inactive”.

Consider `O=[N+]([O-])c1cccc(S(=O)(=O)O)c1`, for which the Potency in assay [1] was 32.2 µM (active); in assay [2], 32.2 µM (active); in assay [3], 40.5 µM (active); in assay [4] it was 22.2 µM (active); in assay [5], 36.1 µM (active).

For `O=P(O)(OCc1ccccc1)OCc1ccccc1`, the Potency result in assay [1], in assay [3], in assay [4] and in assay [5] was “inactive” in each case. The Potency in assay [2] is 22.4 µM (active).

As for `c1cc(CCCc2ccncc2)ccn1`, the Potency was 1.59 µM (active) in assay [1], 5.64 µM (active) in assay [2], 1.78 µM (active) in assay [3] and 1 µM (active) in assay [5]. Also, the Potency entry in assay [4] was “inactive”.

For `CN(C)c1ccc(CCO)cc1`, the results for the Potency in assay [1], in assay [2] and in assay [3] were 28.1 µM (active), 19.9 µM (active) and 35.4 µM (active), respectively. Further, the Potency entry in assay [4] and in assay [5] was “inactive” each time.

Regarding `COc1ccc(C(=O)N2CCN(CC(=O)N3CCOCC3)CC2)cc1`, the Potency entry in assay [1], in assay [2], in assay [3], in assay [4] and in assay [5] was “inactive” in each case.

Turning to `CCCCCCOC(=O)NC(=N)c1ccc(NCc2nc3cc(C(=O)N(CCC(=O)OCC)c4ccccn4)ccc3n2C)cc1`, the Potency in assay [1] was 2.19 µM (active); in assay [2], 3.09 µM (active); in assay [4] it was 0.601 µM (active). The Potency result in assay [3] was “inactive”.

Turning to `NCCCN1CCOCC1`, the Potency entry in assay [1], in assay [2], in assay [3], in assay [4] and in assay [5] was “inactive” throughout.

Consider `OC(CN1CCC(Cc2ccc(F)cc2)CC1)c1ccc(Cl)cc1` (centres undefined), for which the Potency result in assay [1], in assay [2] and in assay [3] was “inactive” throughout. Also, the Potency in assay [4] is 0.0849 µM (active).

In the case of `CCCCCC[C@@H](O)C/C=C\CCCCCCCC(=O)OC`, the Potency in assay [1] was 25.3 µM (active); in assay [2] it was 12.7 µM (active); in assay [3], 35.7 µM (active). Further, the Potency result in assay [4] and in assay [5] was “inactive” each time.

On to `O=C(Nc1ccc(S(=O)(=O)N2CCOCC2)cc1)c1cc(Cl)ccc1NS(=O)(=O)c1ccc(Cl)s1`, for which the results for the Potency in assay [1] and in assay [2] were 38.9 µM (active) and 0.0436 µM (active), respectively. Moreover, the Potency result in assay [3] and in assay [4] was “inactive” in each case.

Consider `COc1ccc(C(=O)c2ccc(OC)cc2O)c(O)c1`, for which the Potency is 0.802 µM (active) in assay [1], 11.3 µM (active) in assay [2], 0.402 µM (active) in assay [3] and 25.4 µM (active) in assay [5]. The Potency entry in assay [4] was “inactive”.

In the case of `CCn1cc(C(=O)O)c(=O)c2cnc(N3CCNCC3)nc21`, the Potency entry in assay [1], in assay [2], in assay [3], in assay [4] and in assay [5] was “inactive” each time.

`CCCCc1nc2cccnc2n1Cc1ccc(-c2ccccc2-c2nnn[nH]2)cc1`: the Potency result in assay [1] and in assay [4] was “inactive” in each case. The Potency is 0.356 µM (active) in assay [2] and 44.8 µM (active) in assay [3].

For `COc1cc(Cl)ccc1Oc1ccc(Cl)cc1Cl`, the Potency in assay [1] is 1.23 µM (active); in assay [2], 19.5 µM (active); in assay [3], 12.3 µM (active). Also, the Potency entry in assay [4] was “inactive”.

For `COC(C)(C)CCO`, the Potency result in assay [1], in assay [2], in assay [3], in assay [4] and in assay [5] was “inactive” throughout.

For the compound `C=C1C(=C/C=C2\CCC[C@]3(C)[C@@H]([C@H](C)/C=C/[C@@H](O)C4CC4)CC[C@@H]23)C[C@@H](O)C[C@@H]1O`, the Potency in assay [1] is 7.76 µM (active); in assay [2] it was 15.5 µM (active). For the same compound, the Potency result in assay [3] and in assay [4] was “inactive” in each case.

As for `CCCCCCCCCc1ccc(OCCOCCO)cc1`, the Potency in assay [1] is 16.7 µM (active); in assay [2], 10.6 µM (active); in assay [4], 8.17 µM (active); in assay [5] it was 8.39 µM (active). Further, the Potency entry in assay [3] was “inactive”.

`O[C@@H](COc1cccc2ncccc12)CN1CCN(C2c3ccccc3[C@@H]3[C@H](c4ccccc42)C3(F)F)CC1` (some centres undefined): the Potency was 21.9 µM (active) in assay [1], 11 µM (active) in assay [2], 15.5 µM (active) in assay [3] and 10.7 µM (active) in assay [4].
